In PubChem BioAssay (Tox21):
Inconclusive results are not listed. The source made the active and inactive calls. The call rests on the fitted dose curve; in most records, active means well fitted inhibition curve with a large enough effect in the signal ratio in the repeat runs (not every such curve was filed as active); inconclusive means weak or mixed curves, or effect the other way; inactive means no such curve, though single readings can be large or run the other way; the % refers to the signal ratio.

target: Peroxisome proliferator-activated receptor delta (Homo sapiens) (UniProt Q03181); assay: qHTS assay to identify small molecule antagonists of the peroxisome proliferator-activated receptor delta (PPARd) signaling pathway (AID 743215); details: HEK293H PPARd-UAS-bla, beta-lactamase FRET ratio, antagonist, 17 h; series mostly up to 62 µM; ratio activity, negative = inhibition: at the top concentration;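 further: cells stimulated with agonist L165041 at 300 nM final during compound exposure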
Excerpt: U.S. Tox21 Program National Center for Advancing Translational Sciences [NCATS] NIH Chemical Genomics Center [NCGC] U.S. Environmental Protection Agency [EPA] National Institutes of Environmental Health Sciences [NIEHS] National Toxicology Program [NTP] U.S. Food and Drug Administration [FDA] Tox21 Assay Overview: The peroxisome proliferator-activated receptors (PPARs) are lipid-activated transcription factors of the nuclear receptor superfamily with three distinct subtypes namely PPAR alpha, PPAR delta (PPARd) and PPAR gamma. All these subtypes heterodimerizes with Retinoid X receptor (RXR) and have different physiological functions. […] To identify the compounds that inhibit PPAR-delta signaling, GeneBLAzer PPAR delta UAS-bla HEK293H cell line (Invitrogen, Carlsbad, CA, USA) containing a beta-lactamase reporter gene under the control of an Upstream Activator Sequence (UAS) was used to screen the Tox21 compound library.
Tox21 Assay Protocol Summary: PPARd-bla cells were dispensed at 3000 cells/5uL/well in 1536-well black wall/clear bottom plates using a Multidrop Combi (Thermo Fisher Scientific, Waltham, MA) dispenser. After the assay plates were incubated at 37 C and 5% CO2 for 5 h, 23 nL of compounds dissolved in DMSO, positive controls or DMSO only was transferred to the assay plate by a Pintool station (Kalypsys, San Diego, CA), followed by addition of 1ul L165041 (300 nM, final concentration in the wells). The assay plates were incubated at 37 C for 17 h, and then 1 uL of LiveBLAzerTM B/G FRET substrate was added using a Bioraptr Flying Reagent Dispenser (FRD) workstation (Beckman Coulter, Indianapolis, IN, USA). The assay plates were incubated at room temperature for 2 h and fluorescence intensity was measured by an Envision plate reader (PerkinElmer, Shelton, CT).
On the % scale 0 is the no-effect control and ±100 the full control effect.

Sequence of Peroxisome proliferator-activated receptor delta (Homo sapiens) (Q03181 whole entry, looked up): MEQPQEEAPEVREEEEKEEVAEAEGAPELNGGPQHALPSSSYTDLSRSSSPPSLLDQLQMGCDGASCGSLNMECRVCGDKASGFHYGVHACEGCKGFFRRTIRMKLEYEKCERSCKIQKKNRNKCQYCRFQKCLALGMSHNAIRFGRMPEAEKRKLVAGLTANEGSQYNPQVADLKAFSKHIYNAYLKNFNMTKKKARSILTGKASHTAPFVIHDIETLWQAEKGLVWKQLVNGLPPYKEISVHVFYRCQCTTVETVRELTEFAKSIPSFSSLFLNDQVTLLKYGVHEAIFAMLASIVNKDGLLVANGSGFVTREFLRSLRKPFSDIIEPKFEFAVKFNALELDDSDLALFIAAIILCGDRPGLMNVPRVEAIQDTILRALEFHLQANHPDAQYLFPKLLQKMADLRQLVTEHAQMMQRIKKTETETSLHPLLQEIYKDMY

SMILES | ratio activity, negative = inhibition
CCCCCCCCCCOC(C)=O | 10.3% (inactive)
CCC[C@@H]1C[C@@H](C(=O)N[C@@H]([C@H]2O[C@H](SC)[C@H](O)[C@@H](O)[C@H]2O)[C@@H](C)O)N(C)C1 | 5.36% (inactive)
CC12CCC(C1)C(C)(C)C2O (stereo not given) | -5.71% (inactive)
[O-][n+]1cccc(/C(Cl)=N/OC[C@@H](O)CN2CCCCC2)c1 | -4.35% (inactive)
COC(C)(OC)OC | 3.52% (inactive)
CN(C)CCOC(=O)C(c1ccccc1)C1(O)CCCC1 (stereo not given) | 1.84% (inactive)
OCC(O)CN1CCN(c2ccccc2)CC1 (stereo not given) | 1.98% (inactive)
OCC1(CO)COCOC1 | 1.19% (inactive)
NCc1ccc(S(N)(=O)=O)cc1 | 0.783% (inactive)
CC(C)NC(=O)c1ccc(C=O)cc1 | -1.18% (inactive)
CC(=O)CC(=O)Nc1ccc(C)cc1C | -11% (inactive)
CCOCCOCC | 3.81% [at 80.4 µM] (inactive)
CC(O)CC(C)O (stereo not given) | 0.11% (inactive)
CCCCOC(=O)[C@H](C)O | 27.3% (inactive)
CC(N)CCCC(C)(C)O (stereo not given) | 1.67% (inactive)
CCOc1cccc(N)c1 | 8.38% (inactive)
C/C=C(\C)C(C)=O | 2.02% (inactive)
CC1(C)O[C@H]2CC(=O)OC[C@]23[C@H]2CC[C@@]4(C)[C@H](c5ccoc5)OC(=O)[C@H]5O[C@]54[C@]2(C)C(=O)C[C@@H]13 | -0.377% (inactive)
CCc1occc(=O)c1O | 0.377% (inactive)
Cc1c(NC(=O)c2cccnc2)c(=O)n(-c2ccccc2)n1C | 2.95% (inactive)

SMILES | ratio activity, negative = inhibition
O=C(O)CCCCCC(=O)O | 7.05% [at 80.4 µM] (inactive)
CCCCCc1cccc(=O)o1 | -1.29% (inactive)
CC/C(C)=N\O[Si](C)(O/N=C(\C)CC)O/N=C(\C)CC | -9.68% [at 80.4 µM] (inactive)
COC(=O)CCCCC(CCSS/C(CCO)=C(\C)N(C=O)Cc1cnc(C)nc1N)SC(C)=O (stereo not given) | -7.02% (inactive)
CCCCC1CCC(O)CC1 (stereo not given) | -3.41% (inactive)
C[C@H]1[C@@H](c2ccccc2)NC(=O)N1C | -0.757% [at 80.4 µM] (inactive)
CCC(C)C(=O)OCCc1ccccc1 (stereo not given) | 9.12% (inactive)
Cn1nnc2c(C(N)=O)ncn2c1=O | 2.73% (inactive)
CC(=O)CC(=O)OC(C)(C)C | 20.5% (inactive)
O=C(O)[C@H](O)c1ccccc1 | 8.81% (inactive)
CCC(C)OC(C)CC (stereo not given) | -0.861% [at 80.4 µM] (inactive)
Cc1ccnc(N)c1 | 5.15% (inactive)
O=C(O)c1cc2ccccc2nc1C(=O)O | -0.305% (inactive)
N#CCC(=O)NN | -1.21% (inactive)
CCCCOC(=O)C(C)O (stereo not given) | 5.78% (inactive)
O=C(CN1CCNCC1)NC1CCCCC1 | 5.58% (inactive)
COC(=O)c1cccc(Cl)c1 | 0.704% (inactive)
Cc1cccc(Cl)c1 | 3.42% (inactive)
CN1CCOC(c2ccccc2)c2ccccc2C1 (stereo not given) | 0.13% (inactive)
CC(=O)OC1CCCCC1C(C)(C)C (stereo not given) | 25.2% (inactive)
